Among the data in PubChem BioAssay AID1332 (Southern Research Institute, 2008) are CC50, IC50 and outcome values, retold here.

The structures appear in SMILES notation. Converted amounts (≈) assume the structure as drawn. Among all 1,100 compounds or so, about 170 (15%) were called active. No rule for the calls is given here. Only a sample is shown. Bounds are passed on as bounds.

The test can be described thus: Confirmatory growth inhibition assay, mycobacterium tuberculosis h37rv, with cytotoxicity (AID 1332).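 As to CC50: Vero cells exposed to compounds for 72 hours.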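 As to IC50: bacteria incubated 7 days before adding Alamar blue readout reagent.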 As to conditions: M. tuberculosis H37Rv growth inhibition; CC50: measured here: Vero cell cytotoxicity; IC50: measured here: IC50 H37Rv replicates.
With `CN(C)CC/C=C1\c2ccccc2CSc2ccccc21`, the 50% cytotoxic concentration (CC50) was above 6 µg/mL, the half-inhibitory concentration (IC50) was above 20 µg/mL and the result was inactive.

As for `CNC(C)CCC=C(C)C` (centres undefined), the IC50 was above 20 µg/mL and the result was inactive.

Take `NC(=O)c1ccc[n+]([C@@H]2O[C@H](COP(=O)([O-])OP(=O)(O)OC[C@H]3O[C@@H](n4cnc5c(N)ncnc54)[C@H](O)[C@@H]3O)[C@@H](O)[C@H]2O)c1`: the half-maximal inhibitory concentration (IC50) is above 20 µg/mL and the call was inactive.

For `CC(C)(C)NC[C@@H](O)COc1cccc2c1CCCC2=O`, the half-maximal inhibitory concentration (IC50) is above 20 µg/mL and the outcome was inactive.

For `Cc1noc(NS(=O)(=O)c2ccc(N)cc2)c1C`, the concentration for half-maximal inhibition (IC50) stood at 8.76 µg/mL (≈ 32.8 µM) and the compound was classed as active.

Take `Clc1ccc(C(OCCN2CCCCC2)c2ccccc2)cc1` (centres undefined): the 50% cytotoxic concentration (CC50) was above 6 µg/mL, the half-maximal inhibitory concentration (IC50) was above 20 µg/mL and the outcome was inactive.

`Nc1ccc(S(N)(=O)=O)cc1`: the half-maximal inhibitory concentration (IC50) is above 20 µg/mL and the compound was called inactive.

In the case of `COc1ccc2c(c1)N(C[C@H](C)CN(C)C)c1ccccc1S2`, the CC50 was above 6 µg/mL, the IC50 was above 20 µg/mL and the call was inactive.

Take `CCCCC1(COC(=O)CCC(=O)O)C(=O)N(c2ccccc2)N(c2ccccc2)C1=O`: the IC50 was above 20 µg/mL and the outcome was inactive.

`COc1ccc2cc1Oc1ccc(cc1)C[C@H]1c3cc(c(OC)cc3CCN1C)Oc1c(OC)c(OC)cc3c1[C@H](C2)N(C)CC3`: the CC50 was above 6 µg/mL, the IC50 is above 20 µg/mL and the outcome was inactive.

For the compound `C[N+]1(C)C2CC[C@H]1CC(OC(=O)C(CO)c1ccccc1)C2` (some centres undefined), the 50% inhibitory concentration (IC50) is above 20 µg/mL and the result was inactive.

Regarding `CO[C@@]1(NC(=O)[C@H](C(=O)O)c2ccc(O)cc2)C(=O)N2C(C(=O)O)=C(CSc3nnnn3C)CO[C@@H]21`, the 50% inhibitory concentration (IC50) was above 20 µg/mL and the call was inactive.

Take `O=C1C(=O)c2ccccc2C(O)=C1C1CCC(c2ccc(Cl)cc2)CC1` (centres undefined): the CC50 is above 6 µg/mL, the IC50 came out at 10.1 µg/mL (≈ 27.6 µM) and the call was active.

`C[C@H](O)C(=O)Nc1c(I)c(C(=O)NC(CO)CO)c(I)c(C(=O)NC(CO)CO)c1I`: the IC50 was above 20 µg/mL and the call was inactive.

With `CCCCc1cc2ccccc2c(OCCN(C)C)n1`, the IC50 worked out at 13.5 µg/mL (≈ 49.5 µM) and the compound was called active.

On to `C=C1CC[C@H](O)C/C1=C/C=C1\CCC[C@]2(C)[C@@H]([C@H](C)CCCC(C)C)CC[C@@H]12`, for which the IC50 was above 20 µg/mL and the call was inactive.

For the compound `CC(=O)NS(=O)(=O)c1ccc(N)cc1`, the 50% inhibitory concentration (IC50) is above 20 µg/mL and the call was inactive.

As to `Cc1ccnc(NS(=O)(=O)c2ccc(N)cc2)n1`, the half-inhibitory concentration (IC50) is above 20 µg/mL and the compound was classed as inactive.

On to `Clc1ccc(Cn2c(CN3CCCC3)nc3ccccc32)cc1`, for which the half-inhibitory concentration (IC50) came to 3.58 µg/mL (≈ 11 µM) and the result was active.

As to `Cc1c(N(C)CS(=O)(=O)O)c(=O)n(-c2ccccc2)n1C`, the concentration for half-maximal inhibition (IC50) was above 20 µg/mL and the call was inactive.

With `CC1(C)S[C@@H]2[C@H](NC(=O)[C@H](N)c3ccccc3)C(=O)N2[C@H]1C(=O)O`, the IC50 is above 20 µg/mL and the call was inactive.

Consider `CC1(C)S[C@@H]2[C@H](NC(=O)C(C(=O)O)c3ccsc3)C(=O)N2[C@H]1C(=O)O` (some centres undefined), for which the 50% inhibitory concentration (IC50) is above 20 µg/mL and the result was inactive.

Consider `Nc1ccc(S(=O)(=O)Nc2ncccn2)cc1`, for which the IC50 came to 13.4 µg/mL (≈ 53.4 µM) and the outcome was active.

In the case of `CC(C)(C)NC[C@H](O)COc1cccc2c1CCCC2=O`, the IC50 was above 20 µg/mL and the compound was called inactive.

Consider `Cc1c(N)c(=O)n(-c2ccccc2)n1C`, for which the 50% inhibitory concentration (IC50) is above 20 µg/mL and the call was inactive.

As for `CC(C)(C)NCC(O)COc1cccc2c1CCC(=O)N2` (centres undefined), the half-inhibitory concentration (IC50) was above 20 µg/mL and the compound was classed as inactive.

With `CCc1cccc(CC)c1NC(=O)CN(CC(=O)O)CC(=O)O`, the half-maximal inhibitory concentration (IC50) was above 20 µg/mL and the call was inactive.

Consider `Nc1ccc(S(=O)(=O)Nc2ccccn2)cc1`, for which the IC50 is above 20 µg/mL and the result was inactive.

`CCOc1ccc(Cc2nccc3cc(OCC)c(OCC)cc23)cc1OCC`: the CC50 is above 6 µg/mL, the IC50 is above 20 µg/mL and the outcome was inactive.

On to `CN(C)CCC=C1c2ccccc2CCc2ccccc21`, for which the 50% cytotoxic concentration (CC50) was above 6 µg/mL, the IC50 stood at 16.2 µg/mL (≈ 58.3 µM) and the call was active.

Turning to `CC(C(=O)O)c1ccc(C(=O)c2ccccc2)s1` (centres undefined), the IC50 was above 20 µg/mL and the compound was called inactive.

Take `Nc1ccc(S(=O)(=O)NC(=O)c2ccccc2)cc1`: the half-maximal inhibitory concentration (IC50) was above 20 µg/mL and the call was inactive.

On to `COc1cc(N)c(Cl)cc1C(=O)NC1CCN(Cc2ccccc2)CC1`, for which the IC50 was above 20 µg/mL and the result was inactive.

Take `CNCC(O)c1ccc(O)c(OC)c1` (centres undefined): the half-inhibitory concentration (IC50) is above 20 µg/mL and the outcome was inactive.

Take `C[C@@H]1CC[C@@]2(NC1)O[C@H]1C[C@H]3[C@@H]4CC=C5C[C@@H](O)CC[C@]5(C)[C@H]4CC[C@]3(C)[C@H]1[C@@H]2C`: the concentration for half-maximal inhibition (IC50) was above 20 µg/mL and the call was inactive.

For the compound `Nc1ccc(S(=O)(=O)Nc2ccc(Cl)nn2)cc1`, the IC50 was found to be 4.37 µg/mL (≈ 15.3 µM) and the compound was classed as active.

Take `COc1ncnc(NS(=O)(=O)c2ccc(N)cc2)c1OC`: the IC50 is above 20 µg/mL and the result was inactive.

Take `Cc1cc(C)nc(NS(=O)(=O)c2ccc(N)cc2)n1`: the 50% inhibitory concentration (IC50) is above 20 µg/mL and the outcome was inactive.

Turning to `C[C@@H]1CCC[C@H](C)N1`, the IC50 was above 20 µg/mL and the call was inactive.

For `Cc1onc(-c2ccccc2Cl)c1C(=O)N[C@@H]1C(=O)N2[C@@H]1SC(C)(C)[C@@H]2C(=O)O`, the IC50 was above 20 µg/mL and the call was inactive.

In the case of `CCN(CC)CCNC(=O)c1cc(Cl)c(N)cc1OC`, the IC50 was above 20 µg/mL and the outcome was inactive.

Consider `CN(C)CCOC(c1ccc(Cl)cc1)c1ccccn1` (centres undefined), for which the IC50 was above 20 µg/mL and the compound was classed as inactive.

Take `CC(C)n1c(/C=C/[C@H](O)C[C@H](O)CC(=O)O)c(-c2ccc(F)cc2)c2ccccc21`: the CC50 was determined as 0.354 µg/mL (≈ 0.86 µM), the concentration for half-maximal inhibition (IC50) is above 20 µg/mL and the result was inactive.

Usually CC50 stands for the concentration giving 50% cytotoxicity. A lower CC50 goes with greater toxicity to the cells. A word on the IC50: it is the concentration at which inhibition is half-maximal. Low readings indicate greater potency, high ones weaker potency.
